This is part of a sample that, as a whole, favours compounds with a hit. Of some 79,000 tested, about 15% had one in any assay. Activity calls are given as the source filed them. No stated cut-off is given here; in the data, active means growth inhibition above about 70%; inactive means the rest.
Experiments:
[1] = NCI Yeast Anticancer Drug Screen. Data for the rad52 strain (AID 147);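 further: 0% = growth of vehicle-treated control cultures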; settings: S. cerevisiae rad52 mutant growth inhibition, active compounds read high
In short: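 Measured: yeast growth inhibition. System: strain with a defined DNA damage repair alteration. Reference: vehicle-treated control cultures.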

[2] = NCI Yeast Anticancer Drug Screen. Data for the wt1 strain (AID 149);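 further: 0% = growth of vehicle-treated wt1 cultures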; settings: S. cerevisiae wt1 strain (SPY 50644) growth inhibition, active compounds read high
In short: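 The wt1 strain was treated with compounds, and growth was compared with vehicle-treated cultures to give inhibition.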

[3] = NCI Yeast Anticancer Drug Screen. Data for the mgt1 strain (AID 153); settings: S. cerevisiae mgt1 mutant growth inhibition, active compounds read high
In short: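 After exposure of the mgt1 yeast mutant to compound, growth was measured and reported as inhibition compared with vehicle controls.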

[4] = NCI Yeast Anticancer Drug Screen. Data for the rad50 strain (AID 155);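 further: 0% = growth of vehicle-only cultures of the same strain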; settings: S. cerevisiae rad50 strain growth inhibition, active compounds read high
In short: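 Cells are treated with compound, grown, and their growth is then scored against vehicle-only cultures of the same repair-deficient yeast strain.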

[5] = NCI Yeast Anticancer Drug Screen. Data for the mec2-1 strain (AID 157); settings: S. cerevisiae mec2-1 strain, active compounds read high
In short: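 Test agents were screened against the mec2-1 yeast strain, with defined DNA repair or cell cycle alteration. Growth was scored as inhibition against vehicle-only controls.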

[6] = NCI Yeast Anticancer Drug Screen. Data for the rad14 strain (AID 159);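 further: 0% = growth of vehicle-treated control cultures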; settings: S. cerevisiae rad14 strain growth inhibition, active compounds read high
In short: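 Readout: yeast growth inhibition, referenced to vehicle-only cultures. Strain bears a defined alteration in DNA damage repair.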

[7] = NCI Yeast Anticancer Drug Screen. Data for the sgs1 mgt1 strain (AID 161);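 further: 0% = growth of cultures given vehicle only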; settings: S. cerevisiae sgs1 mgt1 strain, active compounds read high
In short: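 Test agents were incubated with a DNA-repair-mutant yeast strain. Growth was then read and compared against vehicle-treated controls.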

[8] = NCI Yeast Anticancer Drug Screen. Data for the CLN2oe strain (AID 163);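 further: 0% = growth of vehicle-only control cultures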; settings: S. cerevisiae CLN2oe strain, active compounds read high
In short: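 Here, growth inhibition in a cell-cycle-altered yeast strain after compound exposure was quantified against vehicle control growth.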

[9] = NCI Yeast Anticancer Drug Screen. Data for the cln2 rad14 strain (AID 165);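 further: 0% = growth equal to vehicle treated cultures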; settings: S. cerevisiae cln2 rad14 strain, active compounds read high
In short: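 Growth of compound-exposed yeast (cln2 rad14 genotype) measured and expressed as inhibition relative to vehicle.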

[10] = NCI Yeast Anticancer Drug Screen. Data for the bub3 strain (AID 167); settings: S. cerevisiae bub3 mutant strain, active compounds read high
In short: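 Part of a panel of yeast mutants defective in DNA damage repair or cell cycle regulation. Each strain is grown with compound, and inhibition is calculated relative to solvent-treated cultures.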

[11] = NCI Yeast Anticancer Drug Screen. Data for the wt2 strain (AID 169);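 further: 0% = growth of vehicle-treated yeast cultures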; settings: S. cerevisiae wt2 strain growth inhibition, active compounds read high
In short: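 Genetically defined yeast strains from a DNA-repair/cell-cycle panel were used. Compound-exposed yeast growth was measured, and the inhibition was calculated relative to vehicle treatment.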

[12] = NCI Yeast Anticancer Drug Screen. Data for the mlh1 strain (AID 171);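 further: 0% = growth of vehicle-treated control cultures of the same strain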; settings: S. cerevisiae mlh1 strain growth inhibition, active compounds read high
In short: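 Here the genetically defined yeast mutant is grown with each compound, and the extent to which its growth falls below that of vehicle-exposed cells is reported.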

[13] = NCI Yeast Anticancer Drug Screen. Data for the sgs1 strain (AID 173);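 further: 0% = growth of vehicle-only control cultures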; settings: S. cerevisiae sgs1 mutant, active compounds read high
In short: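 Relative growth inhibition, referenced to vehicle, was determined in a yeast strain with a defined alteration affecting DNA damage repair or cell cycle control after compound exposure.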

[14] = NCI Yeast Anticancer Drug Screen. Data for the mlh1 rad18 strain (AID 175); settings: S. cerevisiae mlh1 rad18 strain growth inhibition, active compounds read high
In short: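 In this whole-cell yeast screen, a strain with altered DNA damage repair is challenged with compound, and its growth is measured against matched vehicle-treated controls.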

[15] = NCI Yeast Anticancer Drug Screen. Data for the rad18 strain (AID 177); settings: S. cerevisiae rad18 mutant growth inhibition, active compounds read high
In short: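 Screen uses a yeast strain with a defined lesion in DNA damage repair; compound effect is read as loss of growth compared to untreated vehicle cultures.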

[16] = NCI Yeast Anticancer Drug Screen. Data for the rad50EPP+ strain (AID 151);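 further: 0% = growth of vehicle-treated control cultures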; settings: S. cerevisiae rad50 mutant strain, active compounds read high
In short: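 One strain with a rad50 alteration (rad50EPP+) was compound-treated, its growth then compared to that of vehicle controls.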

[17] = at 5.0 µM (retest, dose inferred, filed as 0.5)
[18] = at 50.0 µM (retest, dose inferred, filed as 5.0)

Measured: growth inhibition

C[C@]12CCC(=O)C=C1CC[C@@H]1C2CC[C@@]2(C)C1CC[C@@H]2OC(=O)C12OC1CCC2=O (stereo partly specified)
active: [1]; at 33.0 µM 83% | [1]; at 100.0 µM 96% | [2]; at 100.0 µM 96% | [3]; at 33.0 µM 92% | [3]; at 100.0 µM 97% | [4]; at 33.0 µM 79% | [4]; [18] 87% | [4]; at 50.0 µM 86.2% | [4]; at 100.0 µM 95% | [5]; at 33.0 µM 90% | [5]; [18] 86% | [5]; at 50.0 µM 88.8% | [5]; at 100.0 µM 97% | [6]; at 33.0 µM 75% | [6]; at 100.0 µM 96% | [7]; [18] 93% | [7]; at 50.0 µM 88.7% | [8]; at 100.0 µM 96% | [10]; at 33.0 µM 79% | [10]; [18] 96% | [10]; at 50.0 µM 84.5% | [10]; at 100.0 µM 96% | [11]; at 33.0 µM 91% | [11]; at 100.0 µM 96% | [12]; at 33.0 µM 94% | [12]; at 100.0 µM 97% | [13]; at 33.0 µM 95% | [13]; at 100.0 µM 96% | [14]; [18] 92% | [14]; at 50.0 µM 85.4% | [15]; at 33.0 µM 83% | [15]; at 100.0 µM 97%
inactive: [1]; at 1.2 µM 0% | [1]; at 3.7 µM 23% | [1]; at 11.0 µM 37% | [2]; at 1.2 µM -2% | [2]; at 3.7 µM -9% | [2]; at 11.0 µM 8% | [2]; at 33.0 µM 66% | [3]; at 1.2 µM -8% | [3]; at 3.7 µM -11% | [3]; at 11.0 µM 27% | [4]; at 1.2 µM -15% | [4]; at 3.7 µM -4% | [4]; [17] -16% | [4]; at 11.0 µM 29% | [5]; at 1.2 µM 5% | [5]; at 3.7 µM 14% | [5]; [17] 6% | [5]; at 11.0 µM 33% | [6]; at 1.2 µM -9% | [6]; at 3.7 µM -11% | [6]; at 11.0 µM 5% | [7]; [17] 8% | [8]; at 1.2 µM 10% | [8]; at 3.7 µM 12% | [8]; at 11.0 µM 14% | [8]; at 33.0 µM 39% | [9]; [17] 39% | [9]; [18] 67% | [9]; at 50.0 µM 65.1% | [10]; at 1.2 µM 1% | [10]; at 3.7 µM 23% | [10]; [17] 27% | [10]; at 11.0 µM 45% | [11]; at 1.2 µM -3% | [11]; at 3.7 µM 9% | [11]; at 11.0 µM 36% | [12]; at 1.2 µM 19% | [12]; at 3.7 µM 17% | [12]; at 11.0 µM 51% | [13]; at 1.2 µM 18% | [13]; at 3.7 µM 24% | [13]; at 11.0 µM 57% | [14]; [17] -21% | [15]; at 1.2 µM 9% | [15]; at 3.7 µM 14% | [15]; at 11.0 µM 39%

O=P(Oc1ccc(Cl)cc1)(Oc1ccc(Cl)cc1)N1CC1
inactive: [2]; at 1.2 µM -2% | [2]; at 3.7 µM -6% | [2]; at 11.0 µM -4% | [2]; at 33.0 µM -2% | [2]; at 100.0 µM 2% | [16]; at 1.2 µM -3% | [16]; at 3.7 µM -1% | [16]; at 11.0 µM 4% | [16]; at 33.0 µM 6% | [16]; at 100.0 µM -4% | [3]; at 1.2 µM -6% | [3]; at 3.7 µM -3% | [3]; at 11.0 µM -5% | [3]; at 33.0 µM -4% | [3]; at 100.0 µM 49% | [4]; at 1.2 µM 2% | [4]; at 3.7 µM 1% | [4]; [17] -9% | [4]; at 11.0 µM 2% | [4]; at 33.0 µM 8% | [4]; [18] 43% | [4]; at 50.0 µM 4.75% | [5]; at 1.2 µM -3% | [5]; at 3.7 µM -1% | [5]; [17] 4% | [5]; at 11.0 µM -2% | [5]; at 33.0 µM -1% | [5]; [18] 6% | [5]; at 50.0 µM 14.3% | [5]; at 100.0 µM 28% | [6]; at 1.2 µM 0% | [6]; at 3.7 µM 1% | [6]; at 11.0 µM 5% | [6]; at 33.0 µM 19% | [7]; [17] -10% | [7]; [18] 35% | [7]; at 50.0 µM 18.9% | [8]; at 1.2 µM -4% | [8]; at 3.7 µM -5% | [8]; at 11.0 µM 6% | [8]; at 33.0 µM 14% | [8]; at 100.0 µM 48% | [9]; [17] -17% | [9]; [18] 48% | [9]; at 50.0 µM 9.3% | [10]; at 1.2 µM -4% | [10]; at 3.7 µM -2% | [10]; [17] -23% | [10]; at 11.0 µM -5% | [10]; at 33.0 µM 2% | [10]; [18] 27% | [10]; at 50.0 µM 34.4% | [10]; at 100.0 µM 32% | [11]; at 1.2 µM -11% | [11]; at 3.7 µM -13% | [11]; at 11.0 µM -14% | [11]; at 33.0 µM -8% | [11]; at 100.0 µM 46% | [12]; at 1.2 µM -3% | [12]; at 3.7 µM -3% | [12]; at 11.0 µM -4% | [12]; at 33.0 µM 2% | [12]; at 100.0 µM 59% | [13]; at 1.2 µM -1% | [13]; at 3.7 µM -23% | [13]; at 11.0 µM 2% | [13]; at 33.0 µM 13% | [14]; [17] -8% | [14]; at 50.0 µM 32.1% | [15]; at 1.2 µM -5% | [15]; at 3.7 µM -1% | [15]; at 11.0 µM 0% | [15]; at 33.0 µM 3% | [15]; at 100.0 µM 47%
active: [4]; at 100.0 µM 79% | [6]; at 100.0 µM 90% | [13]; at 100.0 µM 92% | [14]; [18] 83%

O=C(Nc1cc(Cl)ccc1Cl)C(Cl)(Cl)Cl
inactive: [1]; at 1.2 µM 1% | [1]; at 3.7 µM 6% | [1]; at 11.0 µM 12% | [1]; at 33.0 µM 22% | [1]; at 100.0 µM 30% | [16]; at 1.2 µM 2% | [16]; at 3.7 µM 8% | [16]; at 11.0 µM 14% | [16]; at 33.0 µM 22% | [16]; at 100.0 µM 25% | [3]; at 1.2 µM 1% | [3]; at 3.7 µM 3% | [3]; at 11.0 µM 6% | [3]; at 33.0 µM 5% | [3]; at 100.0 µM -22% | [4]; at 1.2 µM 2% | [4]; at 3.7 µM 6% | [4]; [17] 16% | [4]; at 11.0 µM 13% | [4]; at 33.0 µM 26% | [4]; [18] 41% | [4]; at 50.0 µM 53.9% | [4]; at 100.0 µM 26% | [5]; at 1.2 µM 1% | [5]; at 3.7 µM 6% | [5]; [17] -4% | [5]; at 11.0 µM 11% | [5]; at 33.0 µM 19% | [5]; [18] 58% | [5]; at 50.0 µM 61.3%

— PubChem BioAssay (NCI)
